USP28 block: blocks human USP28 ubiquitin-rhodamine cleavage. Q96RU2. purified USP28, Ub-rhodamine cleavage fluorescence, 30 min. inhibition, % at 25 µM. 3% of 47,000 active. AID 1645857
USP8 block: inhibitors of human USP8 deubiquitinase; P40818; purified USP8, Ub-rhodamine cleavage fluorescence, 30 min; inhibition, % at 20 µM; 4.2% of 47,000 active
USP30 block: human USP30 deubiquitinase inhibition; Q70CQ3; purified USP30, Ub-rhodamine cleavage fluorescence; inhibition, % at 25 µM; 5.3% of 47,000 active; AID 1645860
Target sequence (Q70CQ3 whole entry, looked up): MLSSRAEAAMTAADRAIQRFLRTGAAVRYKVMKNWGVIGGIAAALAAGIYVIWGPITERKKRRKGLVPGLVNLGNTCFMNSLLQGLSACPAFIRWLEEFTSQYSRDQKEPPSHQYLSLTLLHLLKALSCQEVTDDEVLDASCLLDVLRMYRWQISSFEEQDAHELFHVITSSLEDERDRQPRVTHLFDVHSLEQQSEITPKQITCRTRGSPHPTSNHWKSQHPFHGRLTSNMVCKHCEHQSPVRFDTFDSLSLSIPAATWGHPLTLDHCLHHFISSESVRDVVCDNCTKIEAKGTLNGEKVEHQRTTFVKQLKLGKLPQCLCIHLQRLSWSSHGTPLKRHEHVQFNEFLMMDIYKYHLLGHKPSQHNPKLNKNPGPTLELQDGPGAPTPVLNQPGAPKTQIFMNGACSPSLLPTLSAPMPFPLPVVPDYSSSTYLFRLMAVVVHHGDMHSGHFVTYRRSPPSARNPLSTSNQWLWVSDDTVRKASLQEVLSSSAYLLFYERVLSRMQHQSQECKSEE
USP10 inh: human USP10 deubiquitinase inhibition. Q14694. purified USP10, Ub-rhodamine fluorescence, 60 min. inhibition, % at 20 µM. 1.1% of 47,000 active. AID 1645856
USP17 inh: blocks human USP17 ubiquitin-rhodamine cleavage; AID 1645855; purified USP17, Ub-rhodamine cleavage fluorescence, 3 h; 6.5% of 47,000 active; A8MUK1; inhibition, % at 50 µM
An asterisk follows results filed as active; i = inactive; . = not tested or not shown. Sampled rows, rich in hits. Any-hit rate of the full collection: about 13%. Rule as the data show it: active = inhibition above about 30%; inactive = the rest.

SMILES	USP28 block	USP8 block	USP30 block	USP10 inh	USP17 inh
CS(=O)(=O)N1CCN(c2ccc(-c3ccc(F)cc3)nn2)CC1	8.4	0.0	22.4	1.7	25.2
O=C(Nc1ccccc1-c1cnn(-c2ccccc2)c1)c1ccccc1Cl	20.1	18.1	41.0*	-1.3	.
Cc1nc2cc(N3CC(C(=O)Nc4cccc(C)c4C)CC3=O)ccc2o1 (stereo not drawn)	9.7	29.1	32.8*	-0.1	17.7
O=C(COc1ccc(-c2ccccc2)cc1)N1CCN(C(=O)c2ccco2)CC1	-6.2	-19.3	31.0*	-0.8	20.3
CC(=O)c1ccc(NC(=O)C2CCN(S(=O)(=O)c3cccnc3)CC2)cc1	13.3	13.8	35.2*	0.2	13.7
CCC12CN3CC(C)(CN(C1)C31C(=O)Nc3ccc(C)cc31)C2=O (stereo not drawn)	-2.5	7.2	1.5	-1.1	0.1
Cc1sc(NC(=O)c2cccnc2)nc1-c1ccc2c(c1)NC(=O)CO2	4.9	31.0*	23.8	2.8	12.7
N#Cc1cccc(NC(=O)c2[nH]nc3c2COc2ccccc2-3)c1	-14.7	72.4*	-75.8	41.1*	-23.0
CC(=O)c1cccc(NC(=O)c2ccc(N3CCCCC3)nn2)c1	18.4	-13.7	56.8*	0.2	49.3*
CC(=O)c1ccc(NC(=O)COC(=O)c2c[nH]c3ccccc23)cc1	.	-0.5	.	4.2	33.8*
O=C(COC(=O)C1(c2ccc(Cl)cc2)CCCC1)Nc1ccc2c(c1)OCO2	19.5	36.2*	47.8*	16.0	7.5
CCCCc1ccc(-c2cc(C(=O)NCCN3CCOCC3)c3cc(Br)ccc3n2)cc1	0.1	-15.6	78.8*	-2.5	13.9
O=C1N(CC2CC2)CCN1c1ccc2c(c1)CCC2	34.2*	18.4	20.1	0.5	10.6
c1cc(-c2noc(-c3ccoc3)n2)cc(-c2ccn[nH]2)c1	-20.3	-13.1	-68.3	-8.7	-0.3
C=CC(C)(C)[C@@]12C[C@H]3c4nc5ccccc5c(=O)n4[C@H](C)C(=O)N3[C@@H]1N(C(C)=O)c1ccccc12	-25.9	-27.8	-44.7	-12.3	-24.4
Cc1sc2ncnc(NS(=O)(=O)c3ccc(Cl)cc3)c2c1C	-1.8	11.0	-32.3	-5.2	6.7
O=C(NC1CCCCC1)C(c1ccc(F)cc1)N(CC1CCCO1)C(=O)C1COc2ccccc2O1 (stereo not drawn)	1.4	15.0	9.5	0.3	7.3
COc1ccc(CCNC(=O)c2cc3ccccc3s2)cc1OC	86.0*	-14.3	-25.7	0.4	-17.7
Cc1ccnc(NS(=O)(=O)c2ccc(NC(=O)c3ccc(S(=O)(=O)N(C)Cc4ccccc4)cc3)cc2)n1	-29.6	39.5*	-57.0	41.9*	.
COc1cccc(C(=O)Nc2ccc3c(c2)Sc2ncccc2C(=O)N3C)c1OC	-0.7	-3.5	-56.6	-10.3	3.0
O=C(NCc1ccc2c(c1)OCO2)c1nnn(-c2ccccc2)n1	6.9	0.6	10.0	3.1	6.1
COc1ccccc1C(=O)NCc1nnc(SCC(=O)N2CCc3ccccc32)n1-c1cc(C)ccc1C	-1.7	1.5	10.9	0.2	9.8
Cc1ccc(-c2nnc(NC(=O)c3c(F)cccc3F)s2)cc1	3.0	9.3	12.3	2.7	3.1
Cn1c2ccccc2c(=O)c2c(=O)n(-c3cccc(Cl)c3)c(-c3cccs3)nc21	-21.0	94.4*	-146.1	63.1*	30.4*
Cc1cnc(NC(=O)C2CC(=O)N(c3ccc4c(c3)OCCO4)C2)s1 (stereo not drawn)	0.0	-3.0	-7.9	-2.6	-11.8
SMILES	USP28 block	USP8 block	USP30 block	USP10 inh	USP17 inh
O=C(CCCCn1c(=O)c2ccccc2n(CC(=O)Nc2ccc(F)cc2)c1=O)NCCc1ccccc1	9.0	19.2	25.6	14.8	46.7*
CCOc1ccc(CNC(=O)CCC(=O)Nc2ccc3nc(N4CCCCC4)cc(C)c3c2)cc1	-3.4	4.9	3.5	-1.3	15.9
CC(C)(C)c1ccc(N(CC(N)=O)S(C)(=O)=O)cc1	3.2	-20.3	33.8*	-1.0	11.1
COc1ccc(CNC(=O)c2ccc(CNS(=O)(=O)c3ccc(NC(C)=O)cc3)cc2)cc1	12.5	18.8	36.8*	4.5	41.1*
Cc1nc2scc(C)n2c(=O)c1NC(=O)Cc1ccc(Cl)cc1	.	0.0	.	2.0	9.4
CC(NC(=O)c1noc2c1CCc1sccc1-2)c1ccccc1 (stereo not drawn)	16.0	-16.6	3.4	9.4	-4.7
COc1ccccc1NC(=O)NC1CCN(c2ccccc2)C1=O (stereo not drawn)	-9.6	2.4	-7.1	0.0	12.0
O=C(Cc1ccc(S(=O)(=O)N2CCOCC2)s1)NCc1cccc(Cl)c1	-36.4	40.2*	-260.2	-6.4	6.2
O=C(Cc1ccccc1)N1CCN(c2nc3c(F)cc(F)cc3s2)CC1	6.3	6.9	8.3	1.2	-12.2
COc1ccc(CC(=O)OCC(=O)N2c3ccccc3NC(=O)C2(C)C)cc1	13.2	32.9*	-12.2	9.4	34.2*
COc1ccc(NC(=O)CS(=O)c2ccc(Cl)c(Cl)c2)cc1 (stereo not drawn)	11.2	8.0	46.9*	-0.9	4.8
CCc1cccc(CC)c1NC(=O)COC(=O)c1cc2cccc(OC)c2oc1=O	4.2	61.9*	39.3*	32.6*	89.8*
CCN(CC)c1cc(C)c2cc(NC(=O)CCc3ccc(OC)cc3)ccc2n1	45.8*	53.7*	4.6	1.5	12.9
COc1cccc(C(=O)Cn2nc3n(CCC(C)C)c(=O)c4sccc4n3c2=O)c1	0.5	-0.7	5.9	8.8	-12.6
COc1cccc(NC(=O)c2cncc(NS(=O)(=O)c3ccccc3)c2)c1	-2.6	-42.1	-3.9	-2.5	-1.7
COc1cc2oc(=O)cc(CN3CCCCC3)c2cc1OC	-3.5	3.4	2.2	0.4	45.4*
COc1ccccc1C(=O)N1CCC(Cc2nc(-c3cnccn3)no2)CC1	-1.8	6.1	8.5	0.0	-0.2
O=C(CN1C(=O)CC(c2ccc(F)cc2)=Nc2ccccc21)Nc1ccccc1	26.8	5.7	21.4	14.9	37.8*
COc1ccccc1CNC(=O)C1CCCN(S(=O)(=O)Cc2ccc(Cl)cc2)C1 (stereo not drawn)	16.6	26.4	30.1*	10.2	16.0
